HTR5A inv ag – HTR5A inverse agonism, opioid heterodimer counter-screen; AID 504634; 340,000 compounds, 0.083% hits; inhibition, % at 9.3 µM; HTR5A cell line, luminescence; in the data active = inhibition mostly above about 23%, no sharp cut-off; inactive = mostly below about 18%;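 also: 0% = cells with DMSO and 100% = no-cell wells with DMSO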
HTR5A ag ctr – HTR5A agonism, opioid heterodimer counter-screen | P47898 | HTR5A agonist assay, luminescence, cell-based | activation, % at 9.3 µM | 340,000 compounds, 0.61% hits | AID 504692; in the data active = activation mostly above about 9.5%, no sharp cut-off; inactive = mostly below about 7.6%;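 also: 0% = cells with vehicle only and 100% = reference agonist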
MOR-DOR inv ag – mu-delta opioid heterodimer inverse agonism; P35372+P41143; cell-based MOR-DOR heterodimer luminescence; inhibition, % at 9.3 µM; 340,000 compounds, 0.21% hits; in the data active = inhibition above about 22%, passing the limit was not always enough;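 also: 0% = cells with DMSO and 100% = wells without cells with DMSO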
MOR-DOR ag-1 – agonists of human mu-delta opioid receptor heterodimerization. P35372+P41143. cells, OPRM1-OPRD1 heterodimerization, luminescence. activation, % at 9.3 µM. 340,000 compounds, 0.3% hits;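 also: 0% = vehicle-treated cells and 100% = reference agonist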
MOR-DOR ag-2 – promotes OPRM1-OPRD1 heterodimerization in HTR5A counter-screen | 800 compounds, 13% hits | activation, % at 9.3 µM | shares compounds with HTR5A ag ctr | U2OS counter-screen cells, complementation luminescence, 3 h
HTR5A ag confirm – confirmation of human HTR5A agonists; HTR5A agonist cell assay, luminescence; AID 504915; activation, % at 9.3 µM; shares compounds with HTR5A ag ctr; 800 compounds, 17% hits; in the data active = activation above about 17%;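 also: 0% = cells with vehicle only and 100% = full reference agonist response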
Numbers without * were called inactive; . = not tested or not shown. Compounds with a hit are over-represented: about 1.1% of the library has one in this group of screens. Rule as the data show it, unless noted: active = activation above about 18%; inactive = the rest.

SMILES	HTR5A inv ag	HTR5A ag ctr	MOR-DOR inv ag	MOR-DOR ag-1	MOR-DOR ag-2	HTR5A ag confirm
Cc1cc(C(F)F)nn1CC(=O)N1CCSCC1	5.7	16.0*	10.3	-2.0	1.2	0.4
CC(OC(=O)CC1Sc2ccccc2NC1=O)C(=O)N(C)Cc1ccccc1 (stereo not drawn)	-11.5	4.2	4.8	-0.9	.	.
O=CNc1ccccc1	2.4	-0.6	12.7	-2.4	.	.
COc1cccc(CNC(=O)[C@H](C)NC(=O)C2CCN(S(=O)(=O)c3ccccc3)CC2)c1	-5.4	2.9	-1.0	0.2	.	.
O=C(NCCCNC(=O)c1ccccn1)c1ccc(Cl)cc1	-51.7	18.2*	-2.4	0.4	0.4	4.4
CCCn1c(SCC(=O)N2N=C3/C(=C/c4ccc(OC)cc4)CCCC3C2c2ccc(OC)cc2)n[nH]c1=O (stereo not drawn)	-77.1	22.6*	-8.7	1.5	25.9*	7.3
Cc1ccc(C(=O)NC(=S)Nc2ccc(-c3ccc(CO)o3)cc2)cc1	-38.6	14.8*	6.0	-1.1	12.2	2.4
O=C(NCCN1C(=O)S/C(=C/c2cccnc2)C1=O)c1ccc(S(=O)(=O)N2CCCC2)cc1	-12.7	3.2	2.7	-0.6	.	.
O=C(NCC1(c2ccccc2)CCCC1)c1ccccc1	21.0	1.9	3.9	-0.5	.	.
O=C1c2ccccc2C(=O)N1CCc1c[nH]c2ccc(O)cc12	-100.5	23.9*	9.1	-1.9	2.8	4.6
Fc1ccccc1COc1ccc(Br)cc1CNCc1cccnc1	11.0	-3.4	1.1	-0.2	.	.
c1ccc(Cc2nnc(-c3ccccc3)o2)cc1	-46.8	16.2*	-86.6	16.1	5.2	0.7
COc1ccc(C)cc1NC(=O)CSc1nnc(-c2ccc(Br)cc2)o1	-16.9	22.0*	-9.1	1.6	2.5	2.1
CC(OC(=O)c1ccc(Cl)nc1)C(=O)Nc1ccc2c(c1)OCO2 (stereo not drawn)	-53.1	19.1*	11.9	-2.9	1.1	2.2
COc1cccc(NC(=O)Nc2ccc3c(c2)N(C)C(=O)CS3)c1	3.8	4.6	1.2	-0.2	.	.
CCOC(=O)c1c(NC(=O)CSc2n[nH]c(-c3ccco3)n2)sc(C)c1C	-23.5	4.6	0.2	0.0	.	.
CCOc1ccc(C2=CS/C(=C(\C#N)c3nnc4n3CCCCC4)N2CC)cc1	-14.5	15.4*	12.1	-2.2	1.6	1.2
O=C(NCCO)C(=O)NCC1OCCCN1S(=O)(=O)c1cccs1 (stereo not drawn)	-3.9	1.5	2.9	-0.6	.	.
O=C(CN1CC(c2ccccc2)CC1=O)N/N=C/c1cc(Br)ccc1O (stereo not drawn)	-46.0	2.8	-9.1	1.6	.	.
CCC(C(=O)Nc1ncn[nH]1)(C(F)(F)F)C(F)(F)F	-12.1	18.2*	4.4	-0.7	0.2	0.6
CN(C)C(=O)Cn1cc(S(=O)(=O)Cc2ccccc2)c2ccccc21	-0.3	0.1	6.2	-1.2	.	.
CC(C)(C)OC(=O)C[C@H]1C/C=C\C[C@@H](CC(=O)NCCO)C(=O)NCCOC1=O	-16.5	-2.0	13.2	-2.3	.	.
CN(CC(=O)Nc1ccc(Cl)cc1)C(=O)CCc1nc2sc3c(c2c(=O)[nH]1)CCCC3	-46.1	20.9*	-65.5	10.1	5.5	14.9
CN(CC(=O)Nc1ccc(Cl)c(C(F)(F)F)c1)C(=O)c1ccc2c(c1)NC(=O)CS2	-24.5	15.8*	1.6	-0.4	-1.2	-1.0
Cc1ccc(C(=O)O/N=C2\CCSc3ccc(C)cc32)cc1	-88.9	37.3*	-0.7	0.1	1.9	0.9
C/C(=N\NC(=O)c1ccccc1O)c1ccc(Br)s1	-54.0	14.8*	19.9	-3.8	0.2	27.9*
CSc1ccc(/C=C/C(=O)OCC(=O)NC2CCS(=O)(=O)C2)cc1 (stereo not drawn)	-10.3	3.7	6.5	-1.6	.	.
O=C(CSc1nc2ccccc2c(=O)[nH]1)c1ccc(O)cc1O	-5.5	15.7*	-20.7	4.0	0.8	2.3
CCCc1cc(=O)n2nc(N3CCC(C(=O)Nc4cccc(C(C)=O)c4)CC3)sc2n1	8.3	16.8*	11.1	-2.2	17.6	-0.2
